# Reference: PubChem BioAssay AID2069 (Sanford-Burnham Center for Chemical Genomics, 2009)
# Screen size: about 1,200 compounds; about 210 (18%) were called active. Cut-off read from the data, not from the text of the source: active = inhibition above about 30%; inactive = the rest. These entries were drawn from the full list.
# Experiment: fluorescence readout artefact check – biochemical, HTRF, uHTS, artefact control for SUMOylation inhibitor project, confirmation (AID 2069)
# Settings: HTRF interference counterscreen, at 35 µM, stronger effect = higher value
row,SMILES,inhibition
1,COc1cccc(-c2nc(SCC(=O)Nc3nc(-c4ccccc4)c(C)s3)[nH]c(=O)c2C#N)c1,-0.65% (inactive)
2,O=C1C=C(Nc2ccccc2C(=O)O)c2ccccc2C1=O,-7.25% (inactive)
3,O=C(Nc1ccc(-n2nncc2-c2ccco2)cc1)c1cc2ccccc2oc1=O,9.4% (inactive)
4,O=C(COC(=O)c1cc(NS(=O)(=O)c2cccs2)ccc1O)Nc1cc(Cl)ccc1Cl,13.8% (inactive)
5,CCN(CC)CCNS(=O)(=O)c1ccc2c3c(cccc13)C(=O)N2,47.2% (active)
6,CCCCC(=O)NC(c1ccccc1Cl)c1ccc2cccnc2c1O (stereo unspecified),-42.6% (inactive)
7,O=[N+]([O-])c1ccc2nc(CCCc3nc4ccc([N+](=O)[O-])cc4[nH]3)[nH]c2c1,28.1% (inactive)
8,C=CCc1cccc(/C=N/NC(=O)CNc2cccc3ccccc23)c1O,4.7% (inactive)
9,Nc1ccc(-c2nc3ccc(N)cc3[nH]2)cc1,66.3% (active)
10,O=C(CC1CS(=O)(=O)CC1CC(=O)Oc1ccccc1F)Oc1ccccc1F (stereo unspecified),5.6% (inactive)
11,Cc1cc(NCCO)c2cc(O)ccc2n1,57.5% (active)
12,CCOc1cc(CNc2ccc(N3CCN(C(C)=O)CC3)cc2)cc(Br)c1OC,-8.4% (inactive)
13,CCOc1ccc(C2C=C(c3ccccc3)Nc3ncnn32)cc1 (stereo unspecified),50.8% (active)
14,CC(C)c1ccc(S(=O)(=O)/N=C2/C=CC(=O)c3ccccc32)cc1,11.3% (inactive)
15,N=C1/C(=C/c2cccn2Cc2ccc(Cl)cc2)C(=O)N=C2SC=CN12,18.8% (inactive)
16,Cc1cccc2nc(-c3ccco3)c(Nc3ccc4c(c3)OCO4)n12,-6.85% (inactive)
17,Cc1cc[n+](-c2[nH]c(=O)sc2/C=N/N=C(\[O-])c2ccncc2)cc1,-1.55% (inactive)
18,Oc1ccc2ccccc2c1C=Nc1ccc(Cl)cn1,37.1% (active)
19,Cc1c(C(=O)c2ccc(F)cc2F)c2ccccn2c1CCC#N,17.8% (inactive)
20,N#Cc1c(N)n(CCOC(=O)c2ccc(Cl)cc2)c2nc3ccccc3nc12,10.8% (inactive)
21,Cc1ccccc1S(=O)(=O)Nc1nc2ccccc2nc1N1CCc2ccccc2C1,-3.1% (inactive)

row,SMILES,inhibition
1,COc1ccc(Br)cc1C1CC(=O)N2CN(Cc3ccccc3)CSC2=C1C#N (stereo unspecified),-9.75% (inactive)
2,O=C(CSc1nnc(SCc2ccccc2)s1)N/N=C/C=C\c1ccco1,3.25% (inactive)
3,O=c1c2ccccc2oc2cc(NCCCN3CCOCC3)ccc12,57.9% (active)
4,Cc1cc(NC(=O)CSc2nnc(Nc3ccccc3C)s2)no1,-1.2% (inactive)
5,O=C(O)/C=C/c1cn(-c2ccccc2)nc1-c1cc2ccccc2o1,41.2% (active)
6,Cc1nn2cc(-c3ccccc3)nc2[nH]c1=O,62.4% (active)
7,CC(=O)c1ccc(NC(=S)Nc2cccc3ccccc23)cc1,14.1% (inactive)
8,CC1=NN(c2ccc(Cl)cc2)C(=O)C1C(c1ccccc1O)c1c(C)[nH]n(-c2ccc(Cl)cc2)c1=O (stereo unspecified),-12.7% (inactive)
9,O=C(N=Nc1c(O)[nH]c2ccc([N+](=O)[O-])cc12)c1ccccc1Cl,7.65% (inactive)
10,Nc1c(C(=O)Nc2ccccc2)sc2nc(-c3ccco3)ccc12,50.1% (active)
11,COc1ccc(CC2S/C(=N/N=C/c3ccccc3O)NC2=O)cc1 (stereo unspecified),65.5% (active)
12,NC(=O)N/N=C/c1ccc2cccc(OCc3ccccc3)c2n1,68.3% (active)
13,CCN(CC)S(=O)(=O)c1ccc(C)c(NC(=O)CSc2ncc(C(F)(F)F)cc2Cl)c1,-6.95% (inactive)
14,Cc1nn2c3c(cnc2c1-c1ccc(Cl)cc1)C(=O)CC(c1ccco1)C3 (stereo unspecified),-0.9% (inactive)
15,O=C(CNc1cccc2ccccc12)c1ccc([N+](=O)[O-])cc1,-2.7% (inactive)
16,CC1=NN(c2ccccc2)C(=O)/C1=C/c1ccc(Cl)cc1,-10.2% (inactive)
17,Cc1ccccc1C(=O)Nc1cccc(C(=O)N/N=C/c2cc(Cl)cc([N+](=O)[O-])c2O)c1,-53.5% (inactive)
18,COc1cccc(/C=N\NC(=O)C2=NNC(=O)C2C)c1O (stereo unspecified),24.4% (inactive)
19,Cc1ccc(N/N=C2\CC(=O)c3ccccc32)cc1Cl,-12% (inactive)
20,C=CCn1c(N)c(C(=O)NCC2CCCO2)c2nc3ccccc3nc21 (stereo unspecified),42.5% (active)
21,O=C(Nc1nccs1)c1cc(-c2ccco2)nc2ccccc12,22.2% (inactive)

row,SMILES,inhibition
1,Nc1c(C(=O)NCc2ccco2)c2nc3ccccc3nc2n1CCc1ccc(F)cc1,23.6% (inactive)
2,O=C(NCc1ccccc1)Nc1cccn(Cc2ccccc2)c1=O,-6.8% (inactive)
3,CN(C)/C=N/c1nc2nccc(-c3ccc(F)cc3)n2n1,37.5% (active)
4,Cc1cc(=O)[nH]c(SCC(=O)c2ccc(O)c(O)c2)n1,7.45% (inactive)
5,O=C(Nc1ccccc1)c1ccc2nc(-c3ccco3)c(-c3ccco3)nc2c1,22.8% (inactive)
6,COc1ccc(CCN2Cc3c(cccc3[N+](=O)[O-])C2=O)cc1OC,-1.3% (inactive)
7,N#Cc1c2ccc(OCC(N)=O)cc2n2ccccc12,35.8% (active)
8,CCOc1cc2c(C#N)c(N3CCCCC3)nc(N)c2c(N)n1,20.6% (inactive)
9,Fc1cccc(-n2c(-c3cccs3)nc3nc4ccccc4nc32)c1,30.1% (active)
10,COc1cc2c(C#N)c(N3CCCC3)nc(N)c2c(N)n1,27.4% (inactive)
11,COc1ccc(S(=O)(=O)C(C#N)c2nc3ccccc3nc2N2CCCCC2)cc1 (stereo unspecified),-7.95% (inactive)
12,O=C(Nc1ccc2nc3ccccc3nc2c1)c1ccc(Br)cc1,20.6% (inactive)
13,Cc1ccc(C(=O)NC(C)c2nc3ccccc3n2CC(=O)Nc2c(C)cc(C)cc2C)cc1 (stereo unspecified),25.5% (inactive)
14,O=[N+]([O-])c1cccc(C=Nc2cccc3ccccc23)c1O,29.6% (inactive)
15,CCc1ccc2nc(NC(=O)c3ccc4c(=O)[nH]c(CN5CCOCC5)nc4c3)sc2c1,29.9% (inactive)
16,O=C(NCCc1csc(-c2ccccc2)n1)c1c(F)cccc1Cl,-9.35% (inactive)
17,CCOc1ccc(N2C(=O)c3ccc(C(=O)OCC(=O)N(CC)C4CCS(=O)(=O)C4)cc3C2=O)cc1 (stereo unspecified),-4.1% (inactive)
18,CCCC(=O)Nc1ccc2oc(-c3cncc(Br)c3)nc2c1,19.6% (inactive)
19,[O-]/C(=C(\C(=S)Nc1cccc2ccccc12)[n+]1ccccc1)c1ccc(Cl)s1,-8.3% (inactive)
